Assay results published in PubChem BioAssay AID1814 (Broad Institute, 2009).
Screen size: about 300,000 compounds; about 22,000 (7.3%) were called active. Another 2% or so got no clear call; they are omitted. Cut-off read from the data, not from the text of the source: active = activity score below about -60%; inconclusive = mostly about -28% to -61%; inactive = positive scores. This excerpt belongs to a sample that is enriched for actives.

Assay: Activators via SNCA 5'UTR binding, MLPCN (AID 1814)
Details: alpha-synuclein 5'UTR reporter, activators screen; active compounds read low; tested at 7.5 µM

Activity score, active:
Cc1ccc(NN=C2C(=O)OC(C)(C)OC2=O)c(C)c1 -140%
O=C(Nc1ccc(N2CCOCC2)cc1)c1ccc(-c2ccccc2[N+](=O)[O-])o1 -107%
COc1ccc(C(=O)/C=C/c2cccnc2)c(OC)c1 -81.3%
COc1ccc(C(=O)NCCSc2ccccc2C)cc1 -113%
CCn1nnnc1SCC(=O)c1ccc(C)cc1C -81%
Cn1c(=NC(=O)C2CC2)sc2cc(F)cc(F)c21 -88%
O=C(CSCc1ccccc1)Nc1ccccc1 -126%
Cc1nc(NC(=O)c2ccc3c(c2)OCCO3)ccc1Br -116%
COc1ccc(/C=N/Nc2ncnc3sc4c(c23)CCCC4)cc1O -197%
CC(C)c1ccc(/C=C2\NC(=O)NC2=O)cc1 -66.1%
CC(=O)Oc1ccccc1C(=O)Nc1ncc([N+](=O)[O-])s1 -68.7%
Cn1c(COc2ccc(Cl)cc2)nc2ccccc2c1=O -91.8%
NS(=O)(=O)c1ccccc1NC(=O)c1c(O)c2ccccc2[nH]c1=O -64.6%
N#CC(=C1CCCC1)c1nc(-c2ccc(Cl)cc2)cs1 -189%
COc1ccc(CCc2nc(-c3cccs3)no2)cc1 -148%
COc1cc(Cl)ccc1OCc1cc(C(=O)N2CC[C@@H]3CCCC[C@H]3C2)no1 -69%
CC(=O)Nc1cccc(-c2csc(Nc3cccc(C)n3)n2)c1 -234%
O=C(Nc1ccc2c(c1)OCCO2)c1cnccn1 -68.9%
CC1CCC(NC(=O)CNC(=O)c2ccc3ccccc3c2)CC1 (stereo not given) -74%
Cc1c(N=Nc2ccc(N(C)C)cc2)c(=O)n(-c2ccccc2)n1C -101%
COc1ccc2nc(Nc3nc4cc5c(cc4s3)OCCO5)sc2c1 -103%
CC(=O)c1cccc(NC(=O)Nc2ccc(C)cc2)c1 -144%
COc1cccc(NCCC(=O)c2cccc([N+](=O)[O-])c2)c1 -115%
CC1CCN(c2ccc(-c3ccc(NC(=O)c4ccco4)cc3)nn2)CC1 -144%
COc1cc(CNc2ncn[nH]2)ccc1OCc1ccccc1C -65.6%
Nc1cc(N)nc(SCc2cccc(F)c2)n1 -147%
COCCn1c(=NC(=O)c2ccccc2[N+](=O)[O-])sc2cc(S(C)(=O)=O)ccc21 -151%
C=CCn1c(=NC(=O)c2cccs2)sc2cc(NC(C)=O)ccc21 -164%
CCOC(=O)c1c(NC(=O)c2ccc(Br)o2)sc2c1CCCC2 -64.9%
Cc1cc2nc(-c3ccc(NC(=O)c4cccnc4)cc3)oc2cc1C -164%
O=C(/C(=C/c1cccc(Cl)c1)c1nc2ccccc2[nH]1)c1ccccc1 -338%
COc1ccc(-c2c(C#Cc3ccccc3)c3ccccc3n2C)cc1 -87.3%
COC(=O)C1C(=O)c2c([nH]c(C(=O)OCCSC)c2C)CC1C (stereo not given) -117%
COc1ccc(NC(=S)N2N=CCC2c2ccccc2)cc1 (stereo not given) -137%
COc1ccc2nc(NC(=O)NC3CCCCC3)sc2c1 -186%
O=C(NC(=S)Nc1ccccc1C(=O)O)c1ccc(-c2ccc(Br)cc2)o1 -123%
Fc1ccc(/C=N/Nc2nc(-c3cccnc3)nc3ccccc23)cc1 -70.9%
COc1cc(OC)cc(C(=O)NCC(=O)OCc2csc(-c3ccccc3)n2)c1 -73.7%
NC(=O)CSc1nnc(NC(=O)c2ccc3ccccc3c2)s1 -88.3%
Cc1ccc(Oc2nc(-c3ccccn3)nc3ccccc23)cc1 -92.6%
O=C(NCCc1ccc(F)cc1)c1n[nH]c2ccccc12 -150%
CCN1CCN(C(C(=O)NC2CCCC2)c2cc3c(cc2[N+](=O)[O-])OCO3)CC1 (stereo not given) -63%
CCS(=O)(=O)C1=NSC2=NC(=O)/C(=C\c3cc(C)n(-c4cccc(OC)c4)c3C)C(=N)N21 -130%
Cc1ccccc1C(=O)Nc1ccc(N2CCCCCC2)cc1 -160%
O=C(Nc1ccc2nccnc2c1)c1ccco1 -105%
CC1(C)CCSC(/C=C/c2ccccc2)=N1 -123%
CCCCc1ccc(NC(=S)N2CCCC(CO)C2)cc1 (stereo not given) -107%
Cc1ccc(NC(=O)OCc2cncs2)cc1 -112%
O=C(Cc1cccc2ccccc12)NNC(=O)Nc1ccc(Cl)cc1 -112%
Cc1ccc(NC(=O)Nc2ccc3oc(C)nc3c2)cc1 -272%
Cc1ccc(CN2C(=O)N/C(=C/c3cc(C)n(-c4ccccn4)c3C)C2=O)cc1 -88.6%
CCC(C)c1ccc(NC(=S)NCc2ccccn2)cc1 (stereo not given) -123%
COc1ccc2occ(C(=O)c3ccc(N=C(C)N(C)C)cc3)c2c1 -75.8%
COc1ccc(-c2noc(-c3ccc(C)cc3)n2)cc1 -153%
Cc1[nH]n(C(N)=S)c(=O)c1N=Nc1ccc(Cl)cc1Cl -112%
CC(=O)c1cccc(NC(=O)C2COc3ccccc3O2)c1 (stereo not given) -134%
Oc1ccc(-c2csc(Nc3cccnc3)n2)cc1 -116%
CCS(=O)(=O)n1nc(-c2ccccc2)nc1SCc1ccccc1 -118%
Cc1cc(-n2nc(C)cc2C)n2ncc(-c3ccccc3)c2n1 -73.6%
CC(C)(C)c1ccc(NC(=O)NCc2ccco2)cc1 -123%
COc1ccc2[nH]c(=O)c(-c3noc(-c4ccc(F)cc4)n3)cc2c1 -111%
CCS(=O)(=O)n1nc(-c2ccc(OC)cc2)nc1SC -98.6%
O=C(NC1CCCCC1)c1cc(C2CC2)on1 -78%
COc1ccc(NC(=O)c2sccc2SCC#N)cc1 -77.3%
COc1cccc(C(=O)Nc2cc3c(cc2Br)OCCCO3)c1 -98.2%
O=[N+]([O-])c1ccc(O)c(/C=N/Nc2ccccc2[N+](=O)[O-])c1 -63.1%
CN(Cc1ccco1)S(=O)(=O)c1nnc(NC(=O)c2ccccc2)s1 -95.2%
CCC(C)NC(=O)CCCc1ccccc1 (stereo not given) -63.7%
COc1ccc(C(=O)Nc2sc(C)c(C)c2CN2CCOCC2)cc1 -83.7%
NC(=O)c1ccccc1N=Cc1ccc2ccccc2c1 -211%
CCOc1ccc(NS(=O)(=O)c2ccc(C)c(C(N)=O)c2)cc1 -72.9%
Cn1nc(C(F)(F)F)cc1-c1ccc(/C=C(\C#N)C(=O)c2cccc(C(F)(F)F)c2)s1 -76.5%
COc1cccc(C(=O)Nc2ccc(N3CCN(C(=O)c4ccco4)CC3)cc2)c1 -184%
COc1ccc(OCCCn2cccc2/C=C2/C(=N)N3OC(C)=CC3=NC2=O)cc1 -95.9%
O=C(c1nnc(-c2ccc(Cl)cc2)o1)C1CCCC1 -86.2%
O=[N+]([O-])c1ccc(N/N=C/c2ccccc2)cc1 -210%
Brc1ccc(C2CC(c3ccccc3)=Nc3ccccc3N2)cc1 (stereo not given) -141%
O=C(Nc1ccc(OC(F)(F)F)cc1)c1ccc2c(c1)no[n+]2[O-] -72.3%
COc1ccc(/C(O)=C2/C(=O)C(=O)N(CCCN(C)C)C2c2ccccc2)cc1OC (stereo not given) -86.9%
Cc1nc(-c2ccccc2)sc1C(=O)/C=C/c1ccccc1 -83.8%
Cc1cccc(NC(=O)NC(=S)NC(=O)c2ccccc2)c1 -62.7%
Cc1[nH]c(=O)c(C(=O)/C=C/c2ccccc2)c2c1CCCC2 -146%
O=C(Cc1ccc(Br)cc1)N1CCN(c2ccccn2)CC1 -73.7%
CNC(=O)/C(C#N)=C/c1c(F)cccc1Cl -73.3%
O=C(Nc1ccc(F)cc1)c1cc2c(s1)CCCC2 -165%
Cc1ccc(NC(=O)C2CC2c2ccccc2)cc1 (stereo not given) -65.1%
Cc1csc(NC(=O)CSc2nnc(-c3cccnc3)o2)n1 -101%
COc1ccccc1-c1cnn2c(N3CCOCC3)cc(C)nc12 -164%
Nc1nc(-c2sc3nc4c(cc3c2N)CCCC4)nc(N2CCOCC2)n1 -113%
Cc1ccnc(NC(=O)c2ccc(Cl)c([N+](=O)[O-])c2)c1 -78.7%
Cc1ccc(OCC(=O)Nc2ccc(-c3nc4ncccc4o3)cc2)cc1 -85.6%
O=C(/C=C/c1ccc(Cl)c([N+](=O)[O-])c1)c1ccc(O)cc1 -156%
CCc1ccc(-c2cc(C(=O)NN3CCN(C)CC3)c3ccccc3n2)cc1 -112%
O=C(Nc1ccc2oc(-c3ccccc3F)nc2c1)c1ccco1 -128%
O=C(N/N=C/c1ccc(Cl)c(Cl)c1)c1ccc2nc[nH]c2c1 -191%
Cc1ccc(NC(=O)Nc2ccccc2)c(Br)c1 -192%

Activity score, inactive:
NC(=O)c1sc2nc3c(c(-c4ccccc4)c2c1N)CCC3 56.2%
CCOC(=O)N1CCN(S(=O)(=O)c2ccc(C(=O)Nc3ccc(F)cc3F)cc2)CC1 69.5%
CCOc1ccc(OCc2cccc(C(=O)N(CC)CC)c2)cc1 50.8%
O=C(CN1C(=O)C2C3C=CC(C3)C2C1=O)Nc1nc(-c2ccccn2)cs1 (stereo not given) 82.4%
CC(C)(C)c1ccc(Oc2ccc(N)cc2)cc1 112%
CN(c1ccc2nc3ccccc3c(=O)n2n1)C1CCCCC1 119%
CN(CCO)c1ccc(/C=N/Nc2nncc3ccccc23)cc1 57.2%
CSc1nc(-c2ccccc2)nc(C(Cl)Cl)n1 114%
COc1ccccc1NC(=O)C1=C(C)Nc2nc3ccccc3n2C1c1cccs1 (stereo not given) 106%
